Substitutions are numbered along the chain they refer to.
Key:
Assay in all cases: protein-binding microarray (PBM); PBM: ~300 nM protein, 6 mM HEPES pH 7.8, 80 mM KCl, 0.5 mM EDTA, 0.5 mM EGTA, 6% glycerol, 35 ng/ul poly-dIdC, 1% milk, 1 h, room temperature; Ap Aiptasia and Nv Nematostella (sea anemones) / Co Capsaspora / Aq Amphimedon (sponge) / Dm Drosophila / Hu human; RHD is the Rel homology domain; high values mean tight binding
Conditions in all cases: dsDNA, one strand shown
GST-Ap-NF-kB RHD = target: T1, GST-Ap-NF-kB RHD (Exaiptasia pallida (Aiptasia), UniProt A0A913YAJ5 2-422)
T1 sequence: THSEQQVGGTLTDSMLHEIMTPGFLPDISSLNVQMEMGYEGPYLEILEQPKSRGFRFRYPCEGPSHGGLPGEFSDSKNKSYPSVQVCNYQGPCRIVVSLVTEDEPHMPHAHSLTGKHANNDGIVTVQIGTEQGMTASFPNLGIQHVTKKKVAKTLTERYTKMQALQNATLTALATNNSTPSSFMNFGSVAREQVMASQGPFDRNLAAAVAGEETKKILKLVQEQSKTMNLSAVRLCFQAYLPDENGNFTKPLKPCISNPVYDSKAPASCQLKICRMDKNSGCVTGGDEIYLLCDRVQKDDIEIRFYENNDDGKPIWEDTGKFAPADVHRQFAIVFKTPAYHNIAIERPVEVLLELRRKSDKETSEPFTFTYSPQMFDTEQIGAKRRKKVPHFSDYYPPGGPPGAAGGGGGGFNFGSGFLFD

[1] = target: T2, GST-Nv-NF-kB (Cys allele) (Nematostella vectensis, UniProt E5G601 2-411)
T2 sequence: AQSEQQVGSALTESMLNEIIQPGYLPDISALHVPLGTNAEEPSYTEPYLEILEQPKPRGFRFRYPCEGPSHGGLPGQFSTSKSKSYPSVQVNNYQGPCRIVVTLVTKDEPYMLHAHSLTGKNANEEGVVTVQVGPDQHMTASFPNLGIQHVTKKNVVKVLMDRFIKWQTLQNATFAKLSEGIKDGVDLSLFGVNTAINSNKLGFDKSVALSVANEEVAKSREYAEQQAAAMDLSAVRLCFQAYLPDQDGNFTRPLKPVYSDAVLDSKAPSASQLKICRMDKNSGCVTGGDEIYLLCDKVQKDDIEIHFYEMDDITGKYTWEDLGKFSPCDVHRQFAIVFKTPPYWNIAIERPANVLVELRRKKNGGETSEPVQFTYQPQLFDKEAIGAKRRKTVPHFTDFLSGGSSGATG

[2] = target: T3, GST-Nv-NF-kB (Ser allele) (Nematostella vectensis, UniProt A7UNT2 2-411)
T3 sequence: T2 sequence with Q21R, C66S, S207N, E215Q, V217A, E225K, A268E, D399E

GST-Dm-Relish = target: T4, GST-Dm-Relish (Drosophila melanogaster, UniProt Q94527 99-473)
T4 sequence: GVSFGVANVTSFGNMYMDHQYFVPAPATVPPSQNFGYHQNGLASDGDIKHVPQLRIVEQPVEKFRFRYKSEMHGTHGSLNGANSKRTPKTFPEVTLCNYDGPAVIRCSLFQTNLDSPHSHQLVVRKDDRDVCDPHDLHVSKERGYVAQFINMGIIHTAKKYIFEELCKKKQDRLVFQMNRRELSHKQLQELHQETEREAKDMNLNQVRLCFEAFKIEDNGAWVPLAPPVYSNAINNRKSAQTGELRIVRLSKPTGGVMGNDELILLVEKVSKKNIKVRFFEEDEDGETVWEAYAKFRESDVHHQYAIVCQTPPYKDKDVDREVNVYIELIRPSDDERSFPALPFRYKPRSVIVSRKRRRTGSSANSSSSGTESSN

GST-Aq-NF-kB = target: T5, GST-Aq-NF-kB (Amphimedon queenslandica, UniProt A9Y5G7 2-389)
T5 sequence: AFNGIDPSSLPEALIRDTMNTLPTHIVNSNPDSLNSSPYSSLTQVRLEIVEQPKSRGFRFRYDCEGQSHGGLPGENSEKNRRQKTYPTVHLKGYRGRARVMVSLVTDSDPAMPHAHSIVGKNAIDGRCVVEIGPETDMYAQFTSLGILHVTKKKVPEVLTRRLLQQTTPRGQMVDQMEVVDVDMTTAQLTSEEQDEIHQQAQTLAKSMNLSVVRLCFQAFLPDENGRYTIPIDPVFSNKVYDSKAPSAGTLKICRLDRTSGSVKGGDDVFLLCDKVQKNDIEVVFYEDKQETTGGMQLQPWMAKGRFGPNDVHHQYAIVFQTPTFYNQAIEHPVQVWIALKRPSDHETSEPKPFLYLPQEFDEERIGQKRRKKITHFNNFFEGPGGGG

GST-Hu-p50 = GST-Hu-p50 (Homo sapiens, UniProt P19838 7-356)
Sequence of GST-Hu-p50 (P19838 7-356): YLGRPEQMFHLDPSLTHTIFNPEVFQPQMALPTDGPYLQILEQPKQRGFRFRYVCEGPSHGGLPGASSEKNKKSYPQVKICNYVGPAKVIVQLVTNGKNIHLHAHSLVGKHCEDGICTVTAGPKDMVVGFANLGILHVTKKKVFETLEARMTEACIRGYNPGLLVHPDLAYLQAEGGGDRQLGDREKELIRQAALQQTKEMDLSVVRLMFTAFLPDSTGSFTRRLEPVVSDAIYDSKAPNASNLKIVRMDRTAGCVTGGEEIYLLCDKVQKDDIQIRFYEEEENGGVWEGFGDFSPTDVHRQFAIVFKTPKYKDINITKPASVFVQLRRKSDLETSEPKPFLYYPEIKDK

GST-Co-NF-kB = target: T6, GST-Co-NF-kB (Capsaspora owczarzaki, UniProt F1ARL5 200-546)
T6 sequence: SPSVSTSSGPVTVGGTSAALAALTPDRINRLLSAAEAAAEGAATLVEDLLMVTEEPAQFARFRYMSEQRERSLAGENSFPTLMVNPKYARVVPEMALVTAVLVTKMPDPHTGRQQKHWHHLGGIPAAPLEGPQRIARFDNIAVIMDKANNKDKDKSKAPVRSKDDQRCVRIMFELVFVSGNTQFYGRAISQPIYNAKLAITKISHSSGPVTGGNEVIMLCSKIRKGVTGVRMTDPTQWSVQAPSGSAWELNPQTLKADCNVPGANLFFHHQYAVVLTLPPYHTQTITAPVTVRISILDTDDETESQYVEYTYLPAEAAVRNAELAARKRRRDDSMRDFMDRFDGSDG

| Sequence | binding signal (GST-Ap-NF-kB RHD) | binding signal [1] | binding signal [2] | binding signal (GST-Dm-Relish) | binding signal (GST-Aq-NF-kB) | binding signal (GST-Hu-p50) | binding signal (GST-Co-NF-kB) |
| --- | --- | --- | --- | --- | --- | --- | --- |
| CCGATTAACATCAGGAAGGTCCCTGATGTTAATCGGGTCTTGATTCGCTTGACGCTGCTG | 3.51 z-score | 2.97 z-score | 1.09 z-score | 1.64 z-score | 5.37 z-score | 2.52 z-score | – |
| CCGATTAACATCACGCATCCCCCTGATGTTAATCGGGTCTTGATTCGCTTGACGCTGCTG | 6.1 z-score | 4.9 z-score | – | 3.44 z-score | 4.33 z-score | 5.14 z-score | 4.65 z-score |
| CCGATTAACATCAGGAAATTACCTGATGTTAATCGGGTCTTGATTCGCTTGACGCTGCTG | 1.96 z-score | 4.03 z-score | 5.26 z-score | 4.76 z-score | 5.23 z-score | 3.82 z-score | – |
| CCGATTAACATCAAACCACCCCCTGATGTTAATCGGGTCTTGATTCGCTTGACGCTGCTG | 3.91 z-score | 3.14 z-score | – | 2.92 z-score | 3.77 z-score | 4.3 z-score | 3.81 z-score |
| CCGATTAACATCAGGGGGGAGACTGATGTTAATCGGGTCTTGATTCGCTTGACGCTGCTG | 5.88 z-score | 4.78 z-score | – | 3.61 z-score | 4.79 z-score | 6.44 z-score | 6.95 z-score |
| CCGATTAACATCAGGGAGGCCCCTGATGTTAATCGGGTCTTGATTCGCTTGACGCTGCTG | 5.52 z-score | 3.79 z-score | 1.37 z-score | 6.28 z-score | 7.2 z-score | 3.63 z-score | – |
| CCGATTAACATCAGGGACATACCTGATGTTAATCGGGTCTTGATTCGCTTGACGCTGCTG | 2.52 z-score | 3.64 z-score | 1.01 z-score | 3.64 z-score | 5.64 z-score | 2.14 z-score | – |
| CCGATTAACATCAGGGATTGCCCTGATGTTAATCGGGTCTTGATTCGCTTGACGCTGCTG | 4.32 z-score | 3.8 z-score | 1.87 z-score | 5.25 z-score | 6.11 z-score | 2.54 z-score | – |
| CCGATTAACATCAAACCTTCCCCTGATGTTAATCGGGTCTTGATTCGCTTGACGCTGCTG | 4.68 z-score | 5.62 z-score | – | 3.12 z-score | 4.92 z-score | 4.13 z-score | 6.54 z-score |
| CCGATTAACATCAAAAAAGTACCTGATGTTAATCGGGTCTTGATTCGCTTGACGCTGCTG | 4.63 z-score | 7.84 z-score | 11.4 z-score | 9.37 z-score | 5.47 z-score | 5.8 z-score | – |
| CCGATTAACATCAGGAAATCACCTGATGTTAATCGGGTCTTGATTCGCTTGACGCTGCTG | 2.81 z-score | 3.51 z-score | 3.89 z-score | 7.51 z-score | 4.87 z-score | 5.42 z-score | – |
| CCGATTAACATCAGGGATTTCACTGATGTTAATCGGGTCTTGATTCGCTTGACGCTGCTG | 2.71 z-score | 2.33 z-score | 1.49 z-score | 6.3 z-score | 4.19 z-score | 2.38 z-score | – |
| CCGATTAACATCAGGGACTTCACTGATGTTAATCGGGTCTTGATTCGCTTGACGCTGCTG | 3.82 z-score | 4.27 z-score | 4.08 z-score | 7.9 z-score | 5.14 z-score | 4.12 z-score | – |
| CCGATTAACATCAAGGGGTTTCCTGATGTTAATCGGGTCTTGATTCGCTTGACGCTGCTG | 6.93 z-score | 5.76 z-score | 4.08 z-score | 7.98 z-score | 6.62 z-score | 5.36 z-score | – |
| CCGATTAACATCAGGAAGTACCCTGATGTTAATCGGGTCTTGATTCGCTTGACGCTGCTG | 3.65 z-score | 3.73 z-score | 3.95 z-score | 6.69 z-score | 6.15 z-score | 3.47 z-score | – |
| CCGATTAACATCAGGAGAGTACCTGATGTTAATCGGGTCTTGATTCGCTTGACGCTGCTG | 1.28 z-score | 2.32 z-score | 3.99 z-score | 2.54 z-score | 3.47 z-score | 2.62 z-score | – |
| CCGATTAACATCAGGAGATCCCCTGATGTTAATCGGGTCTTGATTCGCTTGACGCTGCTG | 7.87 z-score | 8.09 z-score | – | 8.66 z-score | 8.6 z-score | 5.88 z-score | 2.55 z-score |
| CCGATTAACATCACGGGATTACCTGATGTTAATCGGGTCTTGATTCGCTTGACGCTGCTG | 3.75 z-score | 1.79 z-score | 2.51 z-score | 5.47 z-score | 4.66 z-score | 1.16 z-score | – |
| CCGATTAACATCAGGGATTTACATGATGTTAATCGGGTCTTGATTCGCTTGACGCTGCTG | 2.19 z-score | 2.3 z-score | 1.4 z-score | 9.71 z-score | 3.34 z-score | 1.92 z-score | – |
| CCGATTAACATCAAAGAAGTCCCTGATGTTAATCGGGTCTTGATTCGCTTGACGCTGCTG | 5.78 z-score | 6.68 z-score | 6.97 z-score | 5.18 z-score | 5.56 z-score | 5.29 z-score | – |
| CCGATTAACATCAAACATCCCCCTGATGTTAATCGGGTCTTGATTCGCTTGACGCTGCTG | 6.59 z-score | 6.38 z-score | – | 6.53 z-score | 6.6 z-score | 5.44 z-score | 5.97 z-score |
| CCGATTAACATCACGGTAATTCCTGATGTTAATCGGGTCTTGATTCGCTTGACGCTGCTG | 1.42 z-score | 2.05 z-score | 2.65 z-score | 5.3 z-score | 4.04 z-score | 1.7 z-score | – |
| CCGATTAACATCAGGGACTTCCATGATGTTAATCGGGTCTTGATTCGCTTGACGCTGCTG | 5.02 z-score | 5.5 z-score | 5.01 z-score | 6.69 z-score | 5.53 z-score | 4.56 z-score | – |
| CCGATTAACATCAGGGGCTTTACTGATGTTAATCGGGTCTTGATTCGCTTGACGCTGCTG | 4.24 z-score | 5.11 z-score | 3.48 z-score | 7.41 z-score | 5.73 z-score | 4.83 z-score | – |
| CCGATTAACATCAGGAAAGCACCTGATGTTAATCGGGTCTTGATTCGCTTGACGCTGCTG | 2.85 z-score | 4.19 z-score | 2.69 z-score | 6.13 z-score | 5.89 z-score | 4.74 z-score | – |
